Calls of active or inactive are those of the source. The calls were made as follows: active = hit-call score of the fitted dose curve at least 0.9, where 1 is the maximum; inactive = score below 0.9.

Among the data in PubChem BioAssay (EPA / NIEHS) are outcome and AC50 values, retold here.

Settings in all cases: mRNA level, 48 h; actives raise or lower the signal
Read-out in assay [1]: MYC, MYC (gene 4609)
As to the kind of experiment: LTEA_HepaRG_MYC: Life Technologies and Expression Analysis (LTEA) Assay for MYC using HepaRG (AID 2283518). Put shortly:
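Differentiated human HepaRG cells, plated 48 h then switched to serum-free induction medium, were exposed in duplicate for 48 h to 8-point half-log series up to 100 uM in 0.5% DMSO. MYC mRNA measured by qRT-PCR, normalized to ACTB/GAPDH/POLR2A.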

Read-out in assay [2]: matrix metalloproteinase-3 (MMP3), MMP3 (gene 4314)
As to the kind of experiment: LTEA_HepaRG_MMP3: Life Technologies and Expression Analysis (LTEA) Assay for matrix metalloproteinase-3 (MMP3) using HepaRG (AID 2283519). Put shortly: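 Human liver HepaRG cultures received chemicals (top concentration 100 uM, 0.5% DMSO) for 48 h in duplicate. MMP3 mRNA induction or loss was then assessed via TaqMan qRT-PCR with housekeeping-gene normalisation.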

Read-out in assay [3]: Paternally Expressed 10 (PEG10), PEG10 (gene 23089)
Briefly: LTEA_HepaRG_PEG10: Life Technologies and Expression Analysis (LTEA) Assay for Paternally Expressed 10 (PEG10) using HepaRG (AID 2283520). Put shortly:
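qRT-PCR read-out: PEG10 mRNA normalised to three housekeeping genes, fitted bidirectionally against 0.5% DMSO vehicle. HepaRG cells received test chemicals for 48 h in serum-free induction medium, 8 points, top 100 uM, half-log steps.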

Read-out in assay [4]: Nuclear factor NF-kappa-B p105 subunit (Homo sapiens) (UniProt P19838)
Briefly: LTEA_HepaRG_NFKB1: Life Technologies and Expression Analysis (LTEA) Assay for Nuclear Factor Kappa B Subunit 1 (NFKB1) using HepaRG (AID 2283521).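 Also: TaqMan qRT-PCR transcript normalised to ACTB GAPDH and POLR2A housekeeping genes.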 Put shortly:
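Differentiated human HepaRG cells in serum-free induction medium with 0.5% DMSO were exposed for 48 h to eight half-log concentrations, top 100 uM, in duplicate. NFKB1 mRNA measured by Fluidigm TaqMan qRT-PCR, normalised to ACTB, GAPDH and POLR2A; bidirectional fit versus DMSO.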

Read-out in assay [5]: Protein phosphatase 2A (PPP2R4), PTPA (gene 5524)
Briefly: LTEA_HepaRG_PPP2R4: Life Technologies and Expression Analysis (LTEA) Assay for Protein phosphatase 2A (PPP2R4) using HepaRG (AID 2283522). The method in brief:
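HepaRG, 48 h exposure, 8-pt half-log series from 100 uM, 0.5% DMSO vehicle, duplicates. Readout: PPP2R4 mRNA, Fluidigm qRT-PCR, housekeeping-normalized. Bidirectional curve fit vs DMSO baseline.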

Read-out in assay [6]: Phosphatase and tensin (PTEN), PTEN (gene 5728)
As to the kind of experiment: LTEA_HepaRG_PTEN: Life Technologies and Expression Analysis (LTEA) Assay for Phosphatase and tensin (PTEN) using HepaRG (AID 2283523). The method in brief:
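Expression of PTEN is quantified in the human liver line HepaRG following two days of dosing (top concentration 100 uM, half-log dilutions, 0.5% DMSO). Values derive from bidirectional curve fitting relative to DMSO controls.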

Read-out in assay [7]: solute carrier (SLC22A1), SLC22A1 (gene 6580)
As to the kind of experiment: LTEA_HepaRG_SLC22A1: Life Technologies and Expression Analysis (LTEA) Assay for solute carrier (SLC22A1) using HepaRG (AID 2283524). The method in brief:
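Transcript induction or suppression of SLC22A1 in human HepaRG cultures is scored after 48 h chemical treatment, with DMSO (0.5%) as baseline for bidirectional fitting. Concentrations span eight half-log points topping at 100 uM.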

Read-out in assay [8]: NAD(P)H dehydrogenase [quinone] 1 (NQO1), NQO1 (gene 1728)
Briefly: LTEA_HepaRG_NQO1: Life Technologies and Expression Analysis (LTEA) Assay for NAD(P)H dehydrogenase [quinone] 1 (NQO1) using HepaRG (AID 2283526). Put shortly: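 qRT-PCR read-out (Fluidigm TaqMan), normalized to three housekeeping genes, after 48 h chemical exposure of HepaRG cells. Concentrations: eight points, top 100 uM, half-log steps, 0.5% DMSO vehicle. Gain or loss of signal fitted relative to DMSO.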

Read-out in assay [9]: Nuclear factor erythroid 2-related factor 2 (Homo sapiens) (UniProt Q16236)
As to the kind of experiment: LTEA_HepaRG_NFE2L2: Life Technologies and Expression Analysis (LTEA) Assay for Nuclear factor erythroid 2-related factor 2 (NFE2L2) Transcription Factor using HepaRG (AID 2283527).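 As to outcome: TaqMan qRT-PCR transcript level normalised to ACTB GAPDH and POLR2A housekeeping genes.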 The method in brief: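 Human liver HepaRG line treated in duplicate for 48 h with an eight-point series topping at 100 uM. Gene expression of NFE2L2 by qRT-PCR, bidirectionally fitted against the vehicle control.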

Read-out in assay [10]: succinate dehydrogenase complex iron sulfur subunit B (SDHB), SDHB (gene 6390)
As to the kind of experiment: LTEA_HepaRG_SDHB: Life Technologies and Expression Analysis (LTEA) Assay for succinate dehydrogenase complex iron sulfur subunit B (SDHB) using HepaRG (AID 2283528). Put shortly: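 HepaRG cells (~100,000/well, plated 48 h) exposed in duplicate for 48 h in serum-free induction medium to 8-point half-log series from 100 uM in 0.5% DMSO; mRNA by qRT-PCR normalised to ACTB, GAPDH, POLR2A; bidirectional fit versus DMSO.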

Read-out in assay [11]: Signal transducer and activator of transcription 3 (Homo sapiens) (UniProt P40763)
Briefly: LTEA_HepaRG_STAT3: Life Technologies and Expression Analysis (LTEA) Assay for Signal transducer and activator of transcription (STAT3) using HepaRG (AID 2283529). The method in brief:
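In this transcriptional endpoint, HepaRG cultures receive test chemicals at up to 100 uM for 48 h, tested in duplicate. STAT3 mRNA is normalized to ACTB, GAPDH and POLR2A.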

Read-out in assay [12]: solute carrier (SLCO1B1), SLCO1B1 (gene 10599)
As to the kind of experiment: LTEA_HepaRG_SLCO1B1: Life Technologies and Expression Analysis (LTEA) Assay for solute carrier (SLCO1B1) using HepaRG (AID 2283530). The method in brief:
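Differentiated human HepaRG cells, plated 48 h, switched to serum-free induction medium and exposed in duplicate for 48 h to 8 half-log concentrations (top 100 uM) in 0.5% DMSO. SLCO1B1 mRNA by TaqMan qRT-PCR, normalized to ACTB/GAPDH/POLR2A.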

Read-out in assay [13]: Transforming Growth Factor (TGFA), TGFA (gene 7039)
As to the kind of experiment: LTEA_HepaRG_TGFA: Life Technologies and Expression Analysis (LTEA) Assay for Transforming Growth Factor (TGFA) using HepaRG (AID 2283532). The method in brief: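 Gene expression of TGFA was quantified by qRT-PCR after human HepaRG cells were treated for 48 h with test chemicals (eight concentrations, highest 100 uM, 0.5% DMSO). Activity in either direction was fitted relative to DMSO.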

Read-out in assay [14]: Transforming Growth Factor (TGFB1), TGFB1 (gene 7040)
Briefly: LTEA_HepaRG_TGFB1: Life Technologies and Expression Analysis (LTEA) Assay for Transforming Growth Factor (TGFB1) Transporter using HepaRG (AID 2283533). Put shortly: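 Differentiated human HepaRG cells in serum-free induction medium were exposed in duplicate for 48 h to eight concentrations (top 100 uM, half-log steps, 0.5% DMSO). TGFB1 mRNA was quantified by qRT-PCR, normalized to ACTB, GAPDH, POLR2A, and fitted bidirectionally against DMSO.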

Read-out in assay [15]: TIMP1, TIMP1 (gene 7076)
As to the kind of experiment: LTEA_HepaRG_TIMP1: Life Technologies and Expression Analysis (LTEA) Assay for TIMP1 using HepaRG (AID 2283534).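 Also: TaqMan qRT-PCR signal normalized to ACTB GAPDH and POLR2A housekeeping genes.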 Put shortly: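 Differentiated human HepaRG cells in serum-free induction medium were exposed 48 h to chemicals (8 half-log concentrations, top 100 uM, 0.5% DMSO). TIMP1 mRNA was quantified by TaqMan qRT-PCR, normalized to ACTB/GAPDH/POLR2A; bidirectional fit versus DMSO.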

Read-out in assay [16]: Tumor necrosis factor receptor 1 (TNFRSF1A), TNFRSF1A (gene 7132)
As to the kind of experiment: LTEA_HepaRG_TNFRSF1A: Life Technologies and Expression Analysis (LTEA) Assay for Tumor necrosis factor receptor 1 (TNFRSF1A) using HepaRG (AID 2283535). The method in brief:
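Differentiated human HepaRG cells were exposed in duplicate for 48 h in serum-free induction medium to eight concentrations (top 100 uM, half-log steps, 0.5% DMSO). TNFRSF1A mRNA was quantified by qRT-PCR, normalized to ACTB, GAPDH and POLR2A, then fitted bidirectionally against DMSO.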

Read-out in assay [17]: Thyroid Hormone Responsive (THRSP), THRSP (gene 7069)
As to the kind of experiment: LTEA_HepaRG_THRSP: Life Technologies and Expression Analysis (LTEA) Assay for Thyroid Hormone Responsive (THRSP) using HepaRG (AID 2283536). Put shortly: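 Cell model: human HepaRG, approx. 100,000 cells/well, 0.5% DMSO vehicle. Exposure lasts 48 h; phenobarbital 1 mM serves as induction positive control. Gene expression is measured by qRT-PCR against three endogenous control genes.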

Read-out in assay [18]: UDP glucuronosyltransferase (UGT1A1), UGT1A1 (gene 54658)
As to the kind of experiment: LTEA_HepaRG_UGT1A1: Life Technologies and Expression Analysis (LTEA) Assay for UDP glucuronosyltransferase (UGT1A1) using HepaRG (AID 2283538). The method in brief:
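HepaRG, 48 h chemical exposure (top 100 uM, half-log 8-pt, 0.5% DMSO vehicle), duplicate wells; qRT-PCR (TaqMan, Fluidigm array) for UGT1A1 mRNA, housekeeping-normalized; bidirectional curve fit vs DMSO baseline.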

Read-out in assay [19]: sulfotransferase 2A1 (SULT2A1), SULT2A1 (gene 6822)
Briefly: LTEA_HepaRG_SULT2A1: Life Technologies and Expression Analysis (LTEA) Assay for sulfotransferase 2A1 (SULT2A1) using HepaRG (AID 2283531). The method in brief:
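Differentiated human HepaRG cells in serum-free induction medium were exposed for 48 h to eight half-log concentrations (top 100 uM, 0.5% DMSO). SULT2A1 mRNA was measured by qRT-PCR, normalized to ACTB, GAPDH and POLR2A, and fitted bidirectionally against DMSO.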

Chain of Nuclear factor erythroid 2-related factor 2 (Homo sapiens) (Q16236 whole entry, looked up): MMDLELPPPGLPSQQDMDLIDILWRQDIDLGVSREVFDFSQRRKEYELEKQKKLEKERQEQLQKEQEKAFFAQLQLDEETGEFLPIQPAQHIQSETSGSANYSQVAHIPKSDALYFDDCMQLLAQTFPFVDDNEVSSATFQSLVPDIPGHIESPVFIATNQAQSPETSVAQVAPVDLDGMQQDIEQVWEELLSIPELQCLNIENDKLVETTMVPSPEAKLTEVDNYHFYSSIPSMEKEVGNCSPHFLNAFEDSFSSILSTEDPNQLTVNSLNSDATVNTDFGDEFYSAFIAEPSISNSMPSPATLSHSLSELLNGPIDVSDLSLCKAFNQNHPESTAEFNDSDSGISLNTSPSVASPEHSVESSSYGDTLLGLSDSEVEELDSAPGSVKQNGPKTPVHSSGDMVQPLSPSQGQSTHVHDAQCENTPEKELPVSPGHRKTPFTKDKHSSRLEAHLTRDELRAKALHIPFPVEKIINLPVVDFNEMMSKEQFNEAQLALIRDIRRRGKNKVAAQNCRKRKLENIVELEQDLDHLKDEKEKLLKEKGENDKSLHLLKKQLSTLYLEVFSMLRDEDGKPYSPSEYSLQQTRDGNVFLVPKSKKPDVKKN
Chain of Signal transducer and activator of transcription 3 (Homo sapiens) (P40763 whole entry, looked up): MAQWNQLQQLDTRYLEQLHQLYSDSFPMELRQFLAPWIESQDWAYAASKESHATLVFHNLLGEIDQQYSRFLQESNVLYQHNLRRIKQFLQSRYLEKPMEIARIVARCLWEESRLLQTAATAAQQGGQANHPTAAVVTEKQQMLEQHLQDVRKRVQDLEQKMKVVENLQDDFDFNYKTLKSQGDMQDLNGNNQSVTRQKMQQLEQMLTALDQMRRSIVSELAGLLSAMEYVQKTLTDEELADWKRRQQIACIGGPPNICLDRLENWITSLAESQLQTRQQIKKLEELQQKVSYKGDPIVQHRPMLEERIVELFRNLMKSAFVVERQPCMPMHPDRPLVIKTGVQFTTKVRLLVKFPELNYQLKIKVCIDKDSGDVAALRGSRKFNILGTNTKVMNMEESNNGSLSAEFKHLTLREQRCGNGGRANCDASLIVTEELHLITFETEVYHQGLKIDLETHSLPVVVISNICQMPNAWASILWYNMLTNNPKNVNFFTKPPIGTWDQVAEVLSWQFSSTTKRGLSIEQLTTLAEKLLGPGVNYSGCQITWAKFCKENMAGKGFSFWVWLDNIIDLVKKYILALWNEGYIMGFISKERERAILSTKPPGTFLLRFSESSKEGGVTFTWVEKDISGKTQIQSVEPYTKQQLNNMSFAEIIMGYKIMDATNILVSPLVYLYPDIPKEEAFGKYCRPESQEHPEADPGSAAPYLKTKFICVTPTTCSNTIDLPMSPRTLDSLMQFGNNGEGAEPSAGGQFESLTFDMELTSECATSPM
Chain of Nuclear factor NF-kappa-B p105 subunit (Homo sapiens) (P19838 whole entry, looked up): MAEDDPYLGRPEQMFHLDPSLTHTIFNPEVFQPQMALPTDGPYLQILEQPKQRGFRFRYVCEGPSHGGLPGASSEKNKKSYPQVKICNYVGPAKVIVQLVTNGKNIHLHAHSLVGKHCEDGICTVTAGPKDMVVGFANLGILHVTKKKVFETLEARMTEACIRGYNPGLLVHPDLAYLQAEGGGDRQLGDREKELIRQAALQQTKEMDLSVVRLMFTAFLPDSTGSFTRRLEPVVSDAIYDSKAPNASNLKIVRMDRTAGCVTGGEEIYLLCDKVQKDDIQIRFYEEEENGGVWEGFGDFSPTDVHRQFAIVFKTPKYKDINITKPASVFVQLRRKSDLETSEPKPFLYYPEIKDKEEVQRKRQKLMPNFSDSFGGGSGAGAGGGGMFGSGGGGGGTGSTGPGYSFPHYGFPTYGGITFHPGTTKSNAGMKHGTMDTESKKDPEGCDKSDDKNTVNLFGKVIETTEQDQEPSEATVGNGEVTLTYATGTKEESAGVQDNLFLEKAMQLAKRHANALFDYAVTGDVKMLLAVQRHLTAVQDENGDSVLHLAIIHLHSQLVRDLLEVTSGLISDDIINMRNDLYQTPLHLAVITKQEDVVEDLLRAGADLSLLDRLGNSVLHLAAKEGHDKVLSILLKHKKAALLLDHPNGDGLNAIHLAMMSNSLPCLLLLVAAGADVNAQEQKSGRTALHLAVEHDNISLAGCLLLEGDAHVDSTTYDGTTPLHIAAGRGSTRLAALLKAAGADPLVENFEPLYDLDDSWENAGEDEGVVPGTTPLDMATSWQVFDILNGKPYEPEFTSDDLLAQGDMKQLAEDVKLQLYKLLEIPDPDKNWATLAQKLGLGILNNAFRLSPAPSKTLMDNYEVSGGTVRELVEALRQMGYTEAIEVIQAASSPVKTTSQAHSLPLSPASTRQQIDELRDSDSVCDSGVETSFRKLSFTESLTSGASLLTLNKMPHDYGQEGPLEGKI

With `CCCOc1ccc(S(=O)(=O)N2CCN(CC)CC2)cc1-c1nc2c(CC)n(Cc3ccccn3)nc2c(=O)[nH]1`, the call in [1], in assay [2], in assay [3], in [4], in assay [5] and in assay [6] was inactive. Also, the compound was classed as inactive in [7], in assay [8], in assay [10], in [11], in assay [13] and in assay [15]. Further, the outcome in assay [16] was inactive. Further, the AC50 in assay [9] is 25 µM (active); in [12] it was 50 µM (active); in assay [14], 26.3 µM (active); in [17] it was 50 µM (active); in assay [18], 4.74 µM (active).

`O=C(O)c1ccc2c(c1)nc(C(=O)NC1CCN(C3CC3)CC1)n2Cc1cc(-c2ccc(Cl)s2)on1`: the compound was called inactive in assay [1], in assay [2], in assay [3], in assay [4], in assay [5] and in [6]. Besides, the outcome in assay [7], in assay [9], in assay [10], in [11], in [12] and in assay [13] was inactive. The outcome in assay [14], in assay [15], in [16] and in assay [17] was inactive.

With `OC[C@H]1O[C@@](CO)(O[C@H]2O[C@H](CO)[C@@H](O)[C@H](O)[C@H]2O)[C@@H](O)[C@@H]1O`, the outcome in assay [1], in assay [2], in assay [3], in assay [4], in assay [5] and in assay [6] was inactive. For the same compound, the outcome in assay [7], in assay [9], in assay [10], in assay [11], in [12] and in assay [19] was inactive. Besides, the compound was called inactive in assay [13], in [14], in assay [15], in assay [16], in assay [17] and in assay [18].

Broadly, the AC50 is the concentration at which the activity in the assay is half-maximal.
